Data as given in PubChem BioAssay AID488933 (Broad Institute, 2010).
Measured potencies and affinities stand elsewhere. Calls of active or inactive are those of the source.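 Rule for the calls: active = compounds lowering the cell viability signal, with fitted half-maximal dose at most ten times the top valid dose; inconclusive = flat partial drop of 30 to 70 percent, or poor fit; inactive = flat near zero, weak potency, or rising signal.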

test: NIH-3T3 viability loss with fluconazole – cell-based, Alamar Blue, dry powder, set 3, cytotoxicity control for reversing antifungal drug resistance, dose response (AID 488933); conditions: NIH-3T3 viability with fluconazole, 48 h; series mostly up to 26 µM

Compound | outcome
O=C(c1cccc(Cl)c1)N1CCN(c2ccccn2)CC1 | inactive
N#Cc1ccc(C(=O)N2CCN(c3ccccn3)CC2)cc1 | inactive
O=C(C1CCCCC1)N1CCN(c2ccccn2)CC1 | inactive
Cc1cccc(N2CCN(C(=O)c3ccc(Cl)cc3)CC2)n1 | inactive
CC(C)C(=O)N1CCN(c2ccccn2)CC1 | inactive
O=C(c1ccc(Cl)cc1)N1CCN(c2nccs2)CC1 | inactive
Cc1ccnc(N2CCN(C(=O)c3ccc(Cl)cc3)CC2)c1 | inactive
c1ccc(N2CCNCC2)nc1 | inactive
COCCC(=O)N1CCN(c2ccccn2)CC1 | inactive
CC(C)C(=O)N1CCN(c2ccnc3cc(Cl)ccc23)CC1 | inactive
COc1ccc(C(=O)N2CCN(c3ccccn3)CC2)cc1 | inactive
O=C(c1ccc(Cl)cc1)N1CCN(c2ncccc2C(F)(F)F)CC1 | inactive
O=C(c1ccc(Cl)cc1)N1CCN(c2nc3ccccc3o2)CC1 | inactive
N#Cc1cccnc1N1CCN(C(=O)c2ccc(Cl)cc2)CC1 | inactive
O=C(c1ccc(F)cc1)N1CCN(c2ccccn2)CC1 | inactive
COc1cccnc1N1CCN(C(=O)c2ccc(Cl)cc2)CC1 | inactive
O=C(c1ccc(Cl)cc1)N1CCN(c2ncccn2)CC1 | inactive
CCCCC(=O)N1CCN(c2ccccn2)CC1 | inactive
Cc1ccc(N2CCN(C(=O)c3ccc(Cl)cc3)CC2)nc1 | inactive
Cn1ccnc1N1CCN(C(=O)c2ccc(Cl)cc2)CC1 | inactive
O=C(c1ccc(Cl)cc1)N1CCN(c2nc3ccccc3s2)CC1 | inactive
Cc1ccc(N2CCN(C(=O)c3ccc(Cl)cc3)CC2)nn1 | inactive
O=C(c1ccc(Cl)cc1)N1CCN(c2cnccn2)CC1 | inactive
O=C(c1ccccc1Cl)N1CCN(c2ccccn2)CC1 | inactive
Cc1ccc(C(=O)N2CCN(c3ccccn3)CC2)cc1 | inactive
O=C(c1ccc(Cl)cc1)N1CCN(c2cccc(C(F)(F)F)n2)CC1 | inactive
O=C(c1ccc(Cl)cc1)N1CCN(c2ccc(C(F)(F)F)cn2)CC1 | inactive
